ChEMBL document CHEMBL1157539, “Thousands of chemical starting points for antimalarial lead identification” (Nature, 2010)

Experiments:
Assay type in all cases: functional
Plasmodium falciparum [1] = assay: GSK_TCMDC: Inhibition of Plasmodium falciparum 3D7 in whole red blood cells, using parasite LDH activity as an index of growth. Test compounds present at 2uM
Plasmodium falciparum [2] = assay: GSK_TCMDC: Inhibition of Plasmodium falciparum Dd2 in whole red blood cells, using parasite LDH activity as an index of growth. Test compounds present at 2uM
HepG2 = assay: GSK_TCMDC: Percent inhibition of human HepG2 cell line. Test compounds present at 10uM.

Row | SMILES | Inhibition (Plasmodium falciparum [1]) [%] | Inhibition (Plasmodium falciparum [2]) [%] | Inhibition (HepG2) [%]
1 | Oc1cccc2ccc(Nc3ccccn3)nc12 | 99 | 93 | 72
2 | O=C(Nc1ccc2c(c1)CCN2C1CCN(Cc2ccc(F)cc2Cl)C1)c1ccco1 (stereo not drawn) | 97 | 96 | 4
3 | CCOc1cc(C(=O)N[C@@H](Cc2ccccc2)[C@H](O)CNCc2cc(OC)cc(OC)c2)cc(N2CCCS2(=O)=O)c1.Cl | 94 | 66 | 0
4 | Cc1cc(C)cc(OCC(O)CN(Cc2cc(Cl)cc(Cl)c2)C(=O)Nc2ccc([N+](=O)[O-])cc2)c1 (stereo not drawn) | 95 | 38 | 0
5 | Cc1nc(-c2cccc(NC(C)C(=O)Nc3cc(C(F)(F)F)ccc3N3CCOCC3)c2)cs1 (stereo not drawn) | 82 | 97 | 3
6 | Cc1cccc2nc(-c3ccc(-c4ccc(CN5CCN(CCC#N)CC5)cc4)cc3)[nH]c12.O=C(O)C(F)(F)F | 91 | 27 | 48
7 | CC(C)(C)CNCC(C)(C)c1nc(-c2ccc(Cl)c(O)c2)c(-c2ccncc2)[nH]1.Cl | 100 | 98 | 42
8 | O=C(NCc1ccccc1)c1ncn(CCCN2CCC(N3CCCC3)CC2)c1-c1ccc(Cl)c(Cl)c1.O=CO | 89 | 36 | 8
9 | COc1cccc(NC(=O)NC2CCN(CCCCCNC(=O)/C=C/c3ccc(Cl)c(Cl)c3)CC2)c1 | 100 | 8 | 14
10 | CN(C)c1ccc(-c2ccc(C(=O)NC3CCN(Cc4ccccc4F)CC3)s2)cc1.O=C(O)C(F)(F)F | 88 | 19 | 30
11 | CS(=O)(=O)CCNCc1cccc(-c2cc3nccc(Nc4ccc(Oc5ccccc5)cc4)c3cc2Cl)c1 | 100 | 82 | 2
12 | O=C(Nc1ccc(C(=O)N2CCN(CCN3CCN(c4cccc(C(F)(F)F)c4)CC3)CC2)cc1)c1cc(Cl)cc(Cl)c1 | 100 | 19 | 23
13 | COc1ccc(NC(=O)Nc2ccc(C)c(-c3ccc(C(=O)NCCN4CCCC4)cc3)c2)cc1 | 95 | 1 | 18
14 | CC1(C)CN(CCC2CCC(NC(=O)/C=C/c3ccccc3F)CC2)Cc2ccc(C#N)cc21.Cl (stereo not drawn) | 89 | 82 | 0
15 | Cc1cccc2nc(-c3ccc(-c4cccc(CN5CCCC5CN)c4)cc3)[nH]c12.O=C(O)C(F)(F)F (stereo not drawn) | 91 | 32 | 7
16 | O=C(Nc1ccc(C(=O)Oc2ccc3ccccc3c2)cc1)N[C@@H](Cc1ccc(O)cc1)C(=O)NC1CCN(Cc2ccc(O)cc2)C1.O=C(O)C(F)(F)F (stereo partly drawn) | 86 | 1 | 1
17 | CN(C)c1ccc(-c2csc(C(=O)NC3CCCCN(Cc4ccc(C(C)(C)C)cc4)C3)c2)cc1.O=C(O)C(F)(F)F (stereo not drawn) | 84 | 55 | 17
18 | Cc1[nH]cnc1-c1cccc(NC(=O)c2cc3ccccc3s2)c1 | 99 | 48 | 5
19 | CN1CCN(CCCSc2ccc3c(c2)ncn3-c2cc(OCc3ccccc3C(F)(F)F)c(C(N)=O)s2)CC1.O=CO | 100 | 86 | 28
20 | CCc1nc(N)nc(N)c1CCCOc1ccccc1Cl.Cl | 92 | 13 | 61
21 | COc1ccccc1C1CCN(C2CCC(NC(=O)/C=C/c3ccc(OC(F)(F)F)cc3)CC2)CC1 (stereo not drawn) | 82 | 11 | 65

Row | SMILES | Inhibition (Plasmodium falciparum [1]) [%] | Inhibition (Plasmodium falciparum [2]) [%] | Inhibition (HepG2) [%]
22 | Cc1ccc2nc(C)cc(N/N=C/c3cccc([N+](=O)[O-])c3)c2c1 | 100 | 99 | 0
23 | CC(C)CCNC(=O)c1cnc2c(O)cccc2c1Nc1cccc(NC(=O)c2ccc(F)cc2)c1.O=C(O)C(F)(F)F | 93 | 43 | 51
24 | CCOc1ccccc1CCNCC1CCN(CC2CCCCC2)CC1.O=C(O)C(F)(F)F | 84 | 59 | 35
25 | CC(Sc1nc2sccc2c(=O)n1C)C(=O)Nc1ccc2c(c1)OCO2 (stereo not drawn) | 100 | 100 | 5
26 | COc1ccc2ncc(F)c(CCN3CC(O)C(CNCc4ccc5c(n4)NC(=O)CS5)C3)c2c1.Cl (stereo not drawn) | 92 | 34 | 0
27 | Cc1nc2nc(N)nc(N)c2c(C)c1Cc1cccc(C(F)(F)F)c1.Cl | 89 | 23 | 65
28 | COc1c(Br)cc(Br)cc1-c1ccc(CN2CC3CCC2CC3)[nH]1.Cl | 98 | 100 | 91
29 | COc1cccc2c(N/N=C/c3cccc([N+](=O)[O-])c3)ccnc12 | 100 | 47 | 12
30 | CC1CC(C)CN(CCCNc2ccc(C(=O)Nc3ccc(C(F)(F)F)cc3)cc2[N+](=O)[O-])C1 (stereo not drawn) | 100 | 99 | 31
31 | Clc1ccccc1OCc1ccccn1 | 85 | 2 | 2
32 | CCOc1ccc(C(=O)Nc2nonc2-c2ccc(OC)c(OC)c2)cc1 | 95 | 42 | 7
33 | COc1ccc(OCCn2cc(C(=O)c3ccco3)c3ccccc32)cc1 | 98 | 61 | 17
34 | O=C(CCc1c[nH]cn1)Nc1cccc(-c2ccc(-c3nc4cc(F)ccc4[nH]3)cc2)c1 | 100 | 79 | 18
35 | CC(C)NCc1ccc(-c2ccc(-c3nc4cc(F)ccc4[nH]3)cc2)cc1.O=C(O)C(F)(F)F | 100 | 100 | 14
36 | CC(C)CC1c2[nH]c3ccccc3c(=O)c2CN1C(=O)OC(C)(C)C (stereo not drawn) | 97 | 96 | 2
37 | O=C(Nc1ccc(O)c(-c2nc3ccccc3[nH]2)c1)c1ccc([N+](=O)[O-])cc1 | 97 | 45 | 0
38 | O=C(Nc1ccc(Cl)cc1)Nc1ccc(-c2cccc(-c3nc4cc(F)ccc4[nH]3)c2)cc1 | 100 | 96 | 74
39 | CCCCCCCC/C=C\CCCCCCCC(=O)NCc1ccc(O)c(OC)c1 [OLVANIL] | 96 | 93 | 0
40 | Br.Fc1ccc(C2N=C(SCCSC3=NC(c4ccc(F)cc4)C(c4ccc(F)cc4)N3)NC2c2ccc(F)cc2)cc1 (stereo not drawn) | 99 | 69 | 18
41 | COc1ccc2[nH]ccc(=NN=Cc3ccc(F)cc3)c2c1 | 98 | 54 | 2
42 | COc1ccc(NC(=O)c2ccc(C=Cc3ccc(C(F)(F)F)cc3)cc2)cc1N1CCN(C)CC1 | 99 | 47 | 46

Row | SMILES | Inhibition (Plasmodium falciparum [1]) [%] | Inhibition (Plasmodium falciparum [2]) [%] | Inhibition (HepG2) [%]
43 | Cc1ccc(F)c(NC(=O)c2c(-c3c(F)cccc3Cl)noc2C)c1 | 90 | 18 | 13
44 | O=C(Nc1ccccc1)c1ccc(N2CCC(COc3cccc(C(F)(F)F)c3)CC2)nc1 | 96 | 83 | 11
45 | COc1ccccc1C1CCN(C2CCC(NC(=O)/C=C/c3cc(C(F)(F)F)cc(C(F)(F)F)c3)CC2)CC1 (stereo not drawn) | 92 | 21 | 31
46 | COc1ccc(N2CCN(CCCCNC(=O)c3ccc(NC(=O)c4cc(C(F)(F)F)cc(C(F)(F)F)c4)cc3)CC2)cc1OC | 100 | 100 | 9
47 | Cc1cccc(N2C(N)=NC(N)=NC2(C)C)c1C.Cl | 90 | 0 | 0
48 | CN(C)S(=O)(=O)c1ccc(N2CCN(CCC3(c4cccc(F)c4)CCN(C(=O)C(C)(C)C)CC3)CC2)c2nonc12 | 91 | 85 | 8
49 | Cc1nc2ccc(-c3ccc(OC(F)(F)F)cc3)cc2c(O)c1C#N | 98 | 97 | 0
50 | Cc1ccc(C(=O)c2oc3ccc4c(C)cc(=O)oc4c3c2C)cc1 | 86 | 48 | 0
51 | Cc1nc2ccccc2c(O)c1-c1ccc(Cl)cc1 | 93 | 91 | 0
52 | COc1cccc(Nc2nc(C)cc(NCc3ccc(-n4ccnc4)cc3)n2)c1 | 100 | 99 | 0
53 | O=C(O)C[C@H](NC(=O)c1cc(-c2ccc3c(c2)OCO3)no1)C(=O)O.O=C(O)C[C@H](NC(=O)c1conc1-c1ccc2c(c1)OCO2)C(=O)O | 98 | 0 | 0
54 | CC(C)CCn1c(Sc2ccc([N+](=O)[O-])cc2C(F)(F)F)nnc1-c1ccccc1Cl | 99 | 43 | 0
55 | CC(C)(CNC(=O)C1CCN(Cc2ccoc2)CC1)c1nc(-c2ccc(Cl)c(O)c2)c(-c2ccncc2)[nH]1.Cl | 93 | 66 | 0
56 | O=C(Nc1cccc(Cl)c1Cl)NC1CCN(Cc2cccc(O)c2)CC1.O=C(O)C(F)(F)F | 98 | 1 | 1
57 | COc1ccc(Cc2cccc(C(C(=O)NCc3cc(Cl)cc(Cl)c3)N3CCN(C)CC3)c2)cc1.O=C(O)C(F)(F)F (stereo not drawn) | 100 | 24 | 8
58 | CC(C)CN1CCCN(Cc2cccc(NC(=O)c3ccc(-c4ccccc4)cc3)c2)CC1.O=C(O)C(F)(F)F | 99 | 24 | 30
59 | CC(C)(CNCc1ccccc1)c1nc(-c2ccc(Cl)c(O)c2)c(-c2ccncc2)[nH]1.Cl | 100 | 99 | 77
60 | CS(=O)(=O)N(c1ccccc1)c1cc(C(=O)N[C@@H](Cc2ccccc2)[C@H](O)CNC2CC2)cc(N2CCCC2=O)c1 | 100 | 98 | 1
61 | Cc1cccc2nc(-c3ccc(-c4cccc(CNCc5cccc(N)c5)c4)s3)[nH]c12.O=C(O)C(F)(F)F | 100 | 85 | 15
